Compound activity as filed in PubChem.
Only a selection was taken, and hits are over-represented in it overall.
Pf apPOL block – Pf-apPOL DNA polymerase inhibition | Recombinant Pf-apPOL, molecular beacon fluorescence, 1.5 h | actives 0.25% (n = 210,000) | inhibition, % at 10 µM
mHTT CaM bind – mHTT-calmodulin interaction abrogation. actives 3.6% (n = 190,000). inhibition, % at 15 µM. AlphaScreen His-mHTT/GST-CaM binding, luminescence. P42858;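 also: 0% = both proteins with DMSO and 100% = one protein alone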
Active calls of the source: *; . = no result given. Rule as the data show it: active = inhibition above about 50%; inactive = the rest.

SMILES	Pf apPOL block	mHTT CaM bind
O=C(CC1SC(=Nc2ccccc2)N(CCc2ccccc2)C1=O)Nc1ccc([N+](=O)[O-])cc1 (centres undefined)	0	2
O=C1CN(C(=O)c2ccccc2Br)C(c2ccccc2)c2cc(Cl)ccc2N1 (centres undefined)	-6	23
COc1ccc(NC(=O)CN(c2ccc(C)cc2C)S(C)(=O)=O)cc1OC	-13	3
N#CCC(=O)NNC(=S)NC1CCCCC1	2	.
COc1ccccc1-c1c(Cc2ccccc2)[nH]n2c(=O)cc(-c3ccccc3)nc12	2	67*
COCCN(CCOC)Cc1c(O)ccc2c1OC(=Cc1ccccc1OC)C2=O	-8	3
Cn1cc(-c2nc(C(=O)NCc3ccc(F)cc3Cl)cs2)c2cccnc21	-4	2
Cc1cc(NS(=O)(=O)c2cccs2)n[nH]1	-5	.
CCc1nnc(-c2nnc(N(CC)CC)c3ccccc23)o1	-4	7
N#CC1=C(N)Oc2n[nH]c(-c3ccc(Cl)c(Cl)c3)c2C1c1ccc(O)cc1 (centres undefined)	-4	100*
CCN(C)c1cc2c(c3c1ccn3C)C1CCC2C1 (centres undefined)	-7	53*
Cc1ccc(NC(=O)C(=O)Nc2ccc(C(N)=O)cc2)cc1N1CCCCC1=O	-5	-4
O=C(c1n[nH]c2c1CCCC2)N1CCc2c(nc3cc(-c4ccccc4Cl)[nH]n3c2=O)C1	-4	59*
CC(Oc1ccc(Cl)cc1Cl)C(=O)Nc1ncccn1 (centres undefined)	-2	-5
O=C(Nc1ccccc1Br)N1CC2CCCN2c2ccccc21 (centres undefined)	2	74*
COCCNC(=O)c1c[nH]c2ccc(S(=O)(=O)N(C)c3ccc(Cl)cc3)cc2c1=O	-10	50*
COc1ccc(OC)c(S(=O)(=O)NCCC2CCN(C(=O)c3ccccc3)CC2)c1	1	63*
Cc1ccc(C(=O)Nc2ccc3c(c2)Sc2ncccc2C(=O)N3C)cc1	-12	10
CC(C)CCN1CC(=O)N(Cc2ccc(N3CCOCC3)cc2)C(c2cccs2)C1=O (centres undefined)	6	0
Cn1ncc(N2CCCC(C(=O)NC3CCCCCCC3)C2)cc1=O (centres undefined)	1	5
Cc1ccc(NC(=O)C2CC(c3ccccc3F)=NO2)cc1 (centres undefined)	-3	-5
COc1ccc(C(=O)N2CCC(Cc3nc4cccnc4n3C(C)C)C2)c(C)c1 (centres undefined)	2	6
CCn1c(N2CCC(C(=O)N3CCN(c4ccccc4F)CC3)CC2)cc(=O)n(C)c1=O	0	62*
O=C(Nc1nnc(C2CC(=O)N(c3ccc(F)cc3)C2)o1)c1ccccc1F (centres undefined)	1	61*
CN(CC(=O)N1CCCCCC1)S(=O)(=O)c1ccc(Cl)cc1	-3	2
SMILES	Pf apPOL block	mHTT CaM bind
COc1ccc2c(c1)NC1(CCN(C(=O)COc3ccc(F)cc3)CC1)c1cccn1-2	1	96*
O=C1Nc2ccc(Br)cc2C1(O)Cc1ccccn1 (centres undefined)	-8	6
O=C(O)C1C2CCC(O2)C1C(=O)n1cc(Cl)cn1 (centres undefined)	-3	-3
Cc1nccn1CC(O)Cn1c2ccc(Cl)cc2c2cc(Cl)ccc21 (centres undefined)	3	100*
c1ccc(Nc2nc(N3CCCCC3)nc(N3CCNCC3)n2)cc1	0	16
O=C(CCc1c[nH]c2ccccc12)N1CCC(c2nc(C3CC3)no2)C1 (centres undefined)	-8	13
COc1ccccc1C1CC(c2ccc(F)cc2)Nc2nc(N)nn21 (centres undefined)	-3	62*
COc1ccc(-c2cc(-c3ccccc3)nc(N3CCN(C)CC3)n2)cc1	-2	48
O=C(COc1ccccc1)NC(c1ccccc1)c1cc(Cl)c2cccnc2c1O (centres undefined)	-2	100*
CCOc1ccc(C2C3=C(CCCC3=O)NC3=C2C(=O)c2ccccc23)cc1 (centres undefined)	-4	74*
CC1=NN(c2ccc(F)cc2)C(=O)/C1=C/c1ccc(N(C)C)cc1	-2	10
COc1ccc(C2CC(=O)C3=C(C2)Nc2ccccc2NC3c2ccccc2Br)cc1 (centres undefined)	-7	12
O=S1(=O)N[C@@H](Cc2ccccc2)COc2cccc(N3CCN(Cc4ccccc4F)CC3)c21	-10	89*
CCCc1c(C)nc2c(C(=O)NCc3ccc(OC)cc3)c[nH]n2c1=O	-1	10
CC(C)n1cc(C2=CCN(C(=O)Nc3ccc(Cl)cc3)CC2)c2cccnc21	-7	19
O=C(Nc1ccc(F)cc1)C1CCC(N2C(=O)C3CCCCC3C2=O)CC1 (centres undefined)	-1	-1
